Compound activity (PubChem BioAssay)
KCNH2 3.1 inh: blocks the human KCNH2 3.1 channel isoform | 340,000 tested, 0.95% active | U2OS KCNH2 3.1, thallium flux FluxOr; active compounds read low | activity change, % (tested at about 1.8 µM);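 active = maximum activity change below -70%; inconclusive = maximum activity change from -70% to -50%; inactive = maximum activity change above -50%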;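 note: thallium influx rate constant from kinetic fluorescence after stimulation buffer; % is set by controls: 0 for no effect and ±100 for the full control effect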
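FluxOr-based Tl+ influx in U2OS cells transduced with KCNH2 3.1 virus; rate constants normalized to DMSO controls.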
VDR inh: vitamin D3 receptor (human) inhibition | Potency, µM, for the others: max response, negative = inhibition, usual class: inhibitors | VDR-SRC2-3 peptide fluorescence polarization, 2 h | P11473 | AID 504847 | 400,000 tested, 0.93% active; note: potency is the fitted concentration of half-maximal effect; % is set by controls: 0 for no effect and ±100 for the full control effect
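VDR–SRC2-3 interaction, FP format. Cmpds 23 nl via pintool, brief spin, 2 h ambient incubation.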
MBNL1-CUG inh: blocks human MBNL1 binding to CUG repeat RNA | Q9NR56 | TR-FRET MBNL1-His/biotin-(CUG)12 binding, 665/545 ratio | Potency, µM (highest dose often 57.5 µM), without a hit: at the top dose activity change, negative = inhibition, hits mostly inhibitors | 280,000 tested, 0.036% active; active = well fitted inhibition curve with a large enough effect in the signal ratio, with a control signal flat, not every such curve was filed as active; inconclusive = small, poorly fitted or top-dose-only effect, or effect the other way, or a change in a side signal; inactive = no such curve, though single readings can be large or run the other way; the % refers to the signal ratio; note: potency is the fitted concentration of half-maximal effect; % is set by controls: 0 for no effect and ±100 for the full control effect
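Inhibition of protein-RNA binding appears as loss of TR-FRET between terbium anti-His antibody on MBNL1-His and streptavidin-XL665 on biotin-(CUG)12. Activity is normalized to buffer-only and uninhibited-complex controls.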
KCNH2 WT inh: blocks the wildtype human KCNH2 potassium channel; Q12809; U2OS, BacMam KCNH2, thallium flux FluxOr; active compounds read low; activity change, % at 1.84 µM; 340,000 tested, 0.37% active;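 active = maximum activity change below -70%; inconclusive = maximum activity change between -70% and -50%; inactive = maximum activity change above -50%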; note: % is set by controls: 0 for no effect and ±100 for the full control effect
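U2OS cells transduced with wild-type KCNH2 virus are loaded with FluxOr dye for 45 min, and thallium flux is measured in kinetic reads before and after stimulation buffer. Rate constants are normalized to DMSO controls.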
PLK1 PBD inh: inhibitors of human PLK1 polo-box domain binding. AID 720504. Plk1 PBD binding of FITC phosphopeptide, fluorescence polarization. P53350. Potency, µM, for inactives: max response, negative = inhibition, actives largely listed as inhibitors. 360,000 tested, 2.8% active; note: potency is the fitted concentration of half-maximal effect; series mostly up to about 57 µM; % is set by controls: 0 for no effect and ±100 for the full control effect; nearly all actives have a fitted effect of over 65% in size
Target sequence (P53350 whole entry, looked up, the tested form may be a part): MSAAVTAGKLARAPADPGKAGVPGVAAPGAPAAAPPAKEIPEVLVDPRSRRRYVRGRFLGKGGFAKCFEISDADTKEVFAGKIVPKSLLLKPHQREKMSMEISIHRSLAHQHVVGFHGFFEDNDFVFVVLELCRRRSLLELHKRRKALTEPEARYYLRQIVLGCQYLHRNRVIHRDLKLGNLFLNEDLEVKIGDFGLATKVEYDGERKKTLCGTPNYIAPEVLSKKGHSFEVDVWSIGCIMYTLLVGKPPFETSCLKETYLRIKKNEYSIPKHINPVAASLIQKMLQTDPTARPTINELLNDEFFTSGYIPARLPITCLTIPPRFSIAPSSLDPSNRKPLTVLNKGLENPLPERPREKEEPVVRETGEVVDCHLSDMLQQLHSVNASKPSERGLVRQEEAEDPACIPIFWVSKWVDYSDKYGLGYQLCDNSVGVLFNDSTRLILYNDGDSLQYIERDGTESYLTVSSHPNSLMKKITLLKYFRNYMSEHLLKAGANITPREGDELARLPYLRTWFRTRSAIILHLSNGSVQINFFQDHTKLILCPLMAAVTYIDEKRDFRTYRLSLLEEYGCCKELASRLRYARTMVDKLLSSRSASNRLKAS
CBFb RUNX1 block: inhibitors of human CBF-beta and RUNX1 interaction | AlphaScreen CBFb-His/RUNX1-biotin binding, biochemical | 230,000 tested, under 10 active | Potency, µM (highest dose often 59.8 µM), without a hit: at the highest dose activity, negative = inhibition, actives largely listed as inhibitors | Q01196+Q13951; note: % of control where 0% means no effect
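Proteins preincubated together for 20 min at RT before compound addition; 15 min later, nickel and streptavidin beads were added and left 90 min prior to AlphaScreen measurement.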
TbPYK inh: Trypanosoma brucei pyruvate kinase inhibition, cherry-pick confirmation; AID 720569; recombinant TbPYK, Kinase-Glo ATP luminescence; 890 tested, 67% active; Potency, µM (doses to about 76.9 µM), for the others: top-dose activity change, negative = inhibition, hits mostly inhibitors; shares compounds with PLK1 PBD inh; note: potency is the fitted concentration of half-maximal effect; % is set by controls: 0 for no effect and ±100 for the full control effect; nearly all actives have a fitted effect of over 70% in size
TbPYK orthogonal: inhibits T. brucei pyruvate kinase in orthogonal ADP-Glo assay; recombinant TbPYK, ADP-Glo luminescence, 60 min; 890 tested, 62% active; Potency, µM (highest dose often 76.9 µM), inactives show top-dose activity change, negative = inhibition, hits mostly inhibitors; shares compounds with PLK1 PBD inh; AID 720584; note: potency is the fitted concentration of half-maximal effect; % is set by controls: 0 for no effect and ±100 for the full control effect; nearly all actives have a fitted effect of over 75% in size
The depositor's hits bear a star; i = inactive; ? = inconclusive; nt = no result given. This is a sample that favours compounds with a hit; in the whole collection about 3.8% have one here. Unless noted, calls come from the whole dose curve; as a rule, active = well fitted curve in the direction sought with a large enough effect; inconclusive = small, poorly fitted or top-dose-only effect, or another doubt; inactive = no such curve, though single readings can be large; an effect the other way counts as inactive or inconclusive.

SMILES | KCNH2 3.1 inh | VDR inh | MBNL1-CUG inh | KCNH2 WT inh | PLK1 PBD inh | CBFb RUNX1 block | TbPYK inh | TbPYK orthogonal
Cc1cccc(OCC(=O)Nc2ccccc2C(=O)OCc2cc(=O)n3nc(C)sc3n2)c1 | nt | 1% | nt | nt | nt | nt | nt | nt
Clc1cccc(Cc2c(-c3ccco3)nc3ccc(Br)cn23)c1 | nt | nt | nt | nt | 11µM* | nt | ? | ?
CC(=O)SC(C[N+](=O)[O-])c1cn(C(C)=O)c2ccccc12 (stereo unspecified) | 0 | 45µM* | 3% | 4 | 4.2µM* | 6% | ? | ?
COC(=O)C1=C(C)NC(=O)NC1c1cn(-c2ccccc2)nc1-c1ccc(OC)c(Cl)c1 (stereo unspecified) | nt | -7% | nt | nt | nt | nt | nt | nt
O=C(c1cccc(S(=O)(=O)N2CCc3ccccc3C2)c1)N1CCN(c2ccc(O)cc2)CC1 | -1 | -2% | 18% | -16 | -3% | -27% | 5µM* | 14µM*
C[C@@H]1C(=O)CC2C(C)(C)CCC[C@]2(C)[C@@]1(O)CCc1ccoc1 (stereo partly specified) | nt | 0% | nt | nt | nt | 16% | nt | nt
Cc1ccc(S(=O)(=O)O/N=C2\CCCc3ccccc32)cc1 | -19 | 4% | -2% | 0 | 1% | 4% | nt | nt
Cc1nn2c(=O)cc(CN(C)c3ccccc3)nc2s1 | nt | 4% | nt | nt | nt | nt | nt | nt
CCOc1c(Br)cc(/C=C2\N=C(C)OC2=O)cc1Br | -10 | -3% | 4% | -1 | -24% | nt | nt | nt
O=C1/C(=C\c2ccncc2)CCc2ccccc21 | -6 | 79µM* | nt | -6 | -8% | nt | ? | 7%
CCCCn1nnnc1C1(C)CCC(=O)N1CCCn1ccnc1 (stereo unspecified) | nt | nt | nt | nt | 6µM* | nt | 14µM* | 35µM*
CCOc1ccc(S(=O)(=O)N2CCN(c3nc(-c4ccccc4)nc4ccccc34)CC2)cc1OCC | nt | -21% | nt | nt | nt | nt | nt | nt
O=C1NC(=S)CN1c1ccccc1 | 18 | 32µM* | 6% | 0 | 27µM* | 11% | ? | ?
Cc1ccc2c(c1)sc[n+]2Cc1ccccc1 | 4 | 25µM* | 9% | 3 | 3µM* | ? | -20% | ?
N#C/C(=C/c1ccc(N2CCOCC2)o1)c1ccc(Br)cc1 | -10 | 35µM* | 8% | -9 | 17% | -20% | ? | 35µM*
Clc1cccc(Cc2c(-c3ccco3)nc3ccc(Cl)cn23)c1 | nt | nt | nt | nt | 12µM* | nt | 11µM* | 13µM*
Cc1ccc(N2C(=O)c3oc4cc(C)c(C)cc4c(=O)c3C2c2cccc(O)c2)nc1 (stereo unspecified) | nt | 4% | nt | nt | nt | nt | nt | nt
Cc1cccc(CNC(=O)C2CCN(S(=O)(=O)c3ccc4c(c3)CCCN4C(=O)C3CCC3)CC2)c1 | nt | -3% | nt | nt | nt | nt | nt | nt
O=C(Nc1ccc(C(=O)N2CCCC2)cc1)c1ccccc1 | -10 | 7% | nt | 1 | -6% | nt | 28µM* | 8%
COc1cccc(-n2nc(C(N)=O)c(O)cc2=O)c1 | -10 | 2% | 10% | -10 | -16% | 3% | nt | nt
CC1CCc2c(sc(NC(=O)c3cc4nc(-c5ccc(Cl)cc5)cc(C(F)(F)F)n4n3)c2C#N)C1 (stereo unspecified) | nt | 5% | nt | nt | nt | nt | nt | nt
COc1cc(-c2nc3ccc(Cl)cn3c2Nc2ccc3c(c2)OCO3)ccc1O | nt | -14% | nt | nt | nt | nt | nt | nt
COc1ccc(CNCCC(c2ccccc2)c2ccc(OC(C)C)cc2)cc1OC (stereo unspecified) | ? | ? | -3% | ? | -7% | nt | nt | nt
Cc1ccc(N2C(=O)CCSC23C(=O)N(Cc2ccccc2)c2ccccc23)cc1F (stereo unspecified) | nt | -6% | nt | nt | nt | nt | nt | nt
CN(C)c1oc(-c2ccccc2[N+](=O)[O-])nc1C#N | -8 | 32µM* | nt | 0 | 27µM* | -1% | 1.8µM* | 4.5µM*
SMILES | KCNH2 3.1 inh | VDR inh | MBNL1-CUG inh | KCNH2 WT inh | PLK1 PBD inh | CBFb RUNX1 block | TbPYK inh | TbPYK orthogonal
CCCNC(=O)C(=O)Nc1ccc(N(C)C)cc1 | -6 | 11% | ? | -3 | -9% | 11% | nt | nt
Cc1ccccc1N1C(=O)CC(Sc2nnc(-c3ccccc3)o2)C1=O (stereo unspecified) | -3 | -11% | 56% | 2 | 0% | 9% | 14µM* | 18µM*
COc1cccc(NC(=O)N(Cc2c[nH]c3ccccc23)C2CCCCCC2)c1 | nt | -7% | nt | nt | nt | nt | nt | nt
O=C(Nc1ncc([N+](=O)[O-])s1)c1cccs1 | -7 | -12% | ? | 4 | -8% | nt | nt | nt
CCc1cccc(NC(=O)c2nnn(Cc3ccc(SC)cc3)c2N)c1 | nt | -3% | nt | nt | nt | nt | nt | nt
CCOC(=O)C(=C1Nc2ccccc2N1)n1c(-c2ccco2)nc2ccccc21 | nt | nt | nt | nt | ? | nt | -72% | 35µM*
O=C1Nc2c(c(=O)[nH]c(=O)n2-c2ccc(Cl)cc2)C1(NS(=O)(=O)c1ccccc1)C(F)(F)F (stereo unspecified) | nt | 5% | nt | nt | nt | nt | nt | nt
CCc1ccc(C2N3CC4(C)CN2CC(c2ccccc2)(C3)C4=O)cc1 (stereo unspecified) | nt | 5% | nt | nt | nt | nt | nt | nt
Cc1cc(C)cc(OCC(=O)NN2C(=O)c3ccccc3C2=O)c1 | 0 | ? | -7% | 11 | -8% | 4% | nt | nt
Cn1c(=O)[nH]c(=O)c2c1nc(SCC(=O)O)n2Cc1ccccc1 | 17 | -19% | 1% | 3 | -10% | nt | ? | ?
C/C(Cl)=C/Cn1c(SCC(C)C)nc2c1c(=O)[nH]c(=O)n2C | nt | 7% | 3% | -3 | -16% | 0% | nt | nt
CN1CCC(=NNC(=O)C(=O)Nc2ccc(F)cc2)CC1 | 4 | 27% | 0% | -5 | -10% | 2% | nt | nt
CN1CCN(S(=O)(=O)c2ccc(N3CCN(c4ccc(O)cc4)CC3)c([N+](=O)[O-])c2)CC1 | 4 | -7% | nt | -11 | -1% | nt | 11µM* | 18µM*
O=C1C(=Cc2ccc(F)cc2)CCc2ccccc21 | nt | nt | nt | nt | -15% | nt | 28µM* | 10%
O=C(NCC(=O)N(c1cccnc1)C(C(=O)NC1CCCC1)c1ccccc1)c1ccco1 (stereo unspecified) | -11 | -12% | -5% | 8 | -14% | 0% | nt | nt
O=C1C=CC(=O)N1c1ccc(-c2nc3ccccc3o2)cc1 | 1 | nt | nt | -2 | 8.4µM* | nt | -95% | 11µM*
